Hits are enriched below; roughly 2.4% of the tested compounds scored in any of these assays.
SENP8 block-1 – inhibitors of human SENP8 protease; purified SENP8, Z-RLRGG-aminoluciferin cleavage, luminescence; inhibition, % at 10 µM; hit rate 1.2% among 330,000; AID 2540; in the data active = inhibition above about 50%
Target sequence (Q96LD8 whole entry, looked up): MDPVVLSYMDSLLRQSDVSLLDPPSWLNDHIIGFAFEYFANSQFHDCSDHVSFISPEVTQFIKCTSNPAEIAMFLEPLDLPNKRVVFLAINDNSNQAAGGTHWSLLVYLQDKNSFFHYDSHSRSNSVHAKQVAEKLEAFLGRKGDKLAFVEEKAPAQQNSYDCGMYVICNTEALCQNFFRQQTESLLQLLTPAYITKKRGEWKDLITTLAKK
SENP6 block – inhibitors of human SENP6 protease | Q9GZR1 | Recombinant SENP6 catalytic domain, aminoluciferin luminescence | inhibition, % at 10 µM | hit rate 1.8% among 330,000 | AID 2599;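 active = inhibition above about 50% at the single tested dose, limit read from the data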;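 note: plate controls were DMSO wells with enzyme for no effect and DMSO wells lacking enzyme for full effect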
SENP8 block-2 – blocks human SENP8 cleavage of Nedd8 substrate | Q96LD8 | recombinant SENP8, Nedd8 substrate fluorescence | inhibition, % at 20 µM | hit rate 0.64% among 360,000; in the data active = inhibition mostly above about 40%, no sharp cut-off; inactive = mostly below about 27%
SENP7 block – blocks the human protease SENP7; Q9BQF6; recombinant SENP7, Z-RLRGG-aminoluciferin luminescence, 40 min; inhibition, % at 5 µM; hit rate 1.5% among 330,000; AID 434973;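 active = inhibition above about 50% at the single test dose, limit read from the data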;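 note: plate controls were DMSO with enzyme for no effect and no enzyme buffer wells for full effect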
Target sequence (Q9BQF6 706-1050 limits assumed): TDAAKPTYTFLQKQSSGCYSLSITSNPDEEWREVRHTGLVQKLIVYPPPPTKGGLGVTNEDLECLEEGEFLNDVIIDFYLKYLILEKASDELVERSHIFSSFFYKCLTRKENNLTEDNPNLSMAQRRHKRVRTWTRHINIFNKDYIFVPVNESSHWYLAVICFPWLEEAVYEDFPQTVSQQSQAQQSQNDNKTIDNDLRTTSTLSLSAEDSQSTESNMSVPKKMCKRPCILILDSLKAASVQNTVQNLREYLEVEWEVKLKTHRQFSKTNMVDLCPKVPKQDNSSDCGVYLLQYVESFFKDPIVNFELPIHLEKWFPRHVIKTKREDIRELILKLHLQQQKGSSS
Platelet DG rel – platelet dense granule release activity; human platelet-rich plasma, SFLLRN dense granule ATP release, luminescence; inhibition, %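 (compounds screened at 7.5 µM in platelet-rich plasma)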; hit rate 0.22% among 300,000; AID 1663;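 active = mean replicate score, as percent of positive control, at or above 50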
SENP8 confirm – human SENP8 inhibition, confirmed. AID 488912. hit rate 40% among 6,200. inhibition, % at 12.5 µM. Recombinant SENP8, Z-RLRGG-aminoluciferin luminescence, 60 min. shares compounds with SENP7 block;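 active = mean inhibition across replicates above about 50%, limit read from the data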
SENP6 conf – human SENP6 inhibition, confirmed; shares compounds with SENP7 block; recombinant SENP6, Z-RLRGG-aminoluciferin luminescence; inhibition, % at 12.5 µM; hit rate 58% among 6,200; AID 488915
SENP7 conf – human SENP7 inhibition, confirmed. shares compounds with SENP7 block. recombinant SENP7, Z-RLRGG-aminoluciferin luminescence, 40 min. inhibition, % at 12.5 µM. hit rate 69% among 6,200. AID 488917
Casp3 select – selectivity test for SENP inhibitors: human caspase-3 inhibition. shares compounds with SENP7 block. purified caspase-3, Z-DEVD-aminoluciferin luminescence, 60 min. inhibition, % at 12.5 µM. hit rate 60% among 6,200. AID 488918;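 active = mean inhibition above about 50%, limit read from the data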;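 note: plate controls were enzyme with DMSO for no effect and wells without caspase-3 for full effect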
SENP luc ctr – luminescence interference (SENP counter-screen) | shares compounds with SENP7 block | Pre-incubated SENP8/Z-RLRGG-aminoluciferin, luciferase luminescence interference | inhibition, % at 12.5 µM | hit rate 39% among 6,200 | AID 488919;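 active = mean inhibition above about 50% when retested at one dose, limit read from the data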;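 note: plate controls were DMSO wells with completed reaction for no effect and substrate without enzyme for full effect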
Active calls of the source: *; i = inactive; / = no result shown.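 Rule for the calls, unless noted: active = mean inhibition above about 50% in the one-dose retest (limit read from the data); inactive = the rest.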

SMILES	SENP8 block-1	SENP6 block	SENP8 block-2	SENP7 block	Platelet DG rel	SENP8 confirm	SENP6 conf	SENP7 conf	Casp3 select	SENP luc ctr
c1csc(-c2nc(-c3ccc(-c4ccon4)s3)no2)c1	44	51*	-231	88*	9	4	16	15	24	8
NC(=O)c1nsc(C(=O)N(CCc2ccccc2)C(C(=O)NC2CCCC2)c2ccco2)c1N (configuration not stated)	-11	-5	-271	4	-4	/	/	/	/	/
Fc1ccccc1-c1nc(-c2ccccc2)no1	95*	98*	11	99*	16	36	97*	102*	90*	29
CCOc1ccc(Nc2nc3ccccc3n2C)cc1	5	-8	21	-2	4	/	/	/	/	/
Nn1c(Nc2ccccc2)nc2ccccc21	28	67*	24	42	18	51*	47	81*	73*	59*
COc1ccc(NC(=O)c2sc(SC)nc2N)cc1	23	35	14	52*	6	45	40	74*	64*	52*
CCN(CC)c1ccc(Nc2cc3n(c(=O)n2)CCc2cc(OC)c(OC)cc2-3)cc1	19	15	-38	5	20	/	/	/	/	/
Oc1c(N=Nc2ccc(F)cc2)ccc2ccccc12	86*	82*	42*	99*	5	38	45	21	78*	12
Cc1nn(C)c(Sc2ccccc2N)c1[N+](=O)[O-]	-9	-26	20	-4	3	/	/	/	/	/
Cn1c(=NC(=O)c2ccco2)sc2ccccc21	46	67*	-387	52*	5	54*	56*	84*	79*	27
Fc1ccc(-c2nnc(NC3=NCCCCC3)o2)cc1	89*	91*	19	98*	64*	11	95*	102*	98*	75*
CN1CCN(C(=O)c2ccc(CNS(=O)(=O)c3ccc(F)c(Cl)c3)cc2)CC1	-10	6	1	-15	-1	/	/	/	/	/
Cc1ccnc(NC(=O)/C=C/c2ccccc2Cl)c1	93*	96*	-3	98*	27	82*	92*	91*	94*	63*
O=C(Nc1ccccn1)c1ccc2c(c1)OCO2	52*	18	15	73*	11	1	66*	92*	90*	70*
CCN(CC)S(=O)(=O)c1ccc(C)c(NC(=O)COC(=O)C=C(C)C)c1	-5	56*	27	6	-9	-6	-9	-3	6	3
Cc1ccc(S(=O)(=O)N(C)C)cc1-n1c(SCC(=O)Nc2ccccc2)nc2ccccc2c1=O	1	50*	3	8	-7	0	-5	-7	-2	-5
O=C(CSc1nnc(-c2ccco2)c(-c2ccco2)n1)Nc1ccccc1	9	1	36	7	-3	/	/	/	/	/
COc1ccc(C(=O)C2CCCN(C(=O)c3ccc4nccnc4c3)C2)c(C)c1 (configuration not stated)	7	57*	-2	-7	-5	-21	-17	-8	-8	-5
CC(=O)Nc1ccc(S(=O)(=O)N2CCN(c3ccc(C(C)=O)cc3)CC2)cc1	/	/	-114	/	/	/	/	/	/	/
O=C(Nc1cccnc1)c1cc(-c2ccc(Br)cc2)on1	36	29	15	84*	-29	19	19	31	30	5
CC(=NC1CC1)C1=C(O)c2ccccc2C1=O	-9	3	11	-11	-3	/	/	/	/	/
O=C1/C(=C\c2ccncc2)CCc2ccccc21	14	57*	4	60*	32	76*	48	26	6	91*
O=C(NCCC1=CCCCC1)C1CCN(S(=O)(=O)c2cccc(C(F)(F)F)c2)CC1	-1	5	0	4	/	/	/	/	/	/
CC(C)n1cc(CN2CCN(C)C(CCO)C2)c2ccccc21 (configuration not stated)	-3	-2	28	1	18	/	/	/	/	/
NNC(=O)c1cccc(COc2ccccc2Br)c1	-2	6	24	14	5	/	/	/	/	/
SMILES	SENP8 block-1	SENP6 block	SENP8 block-2	SENP7 block	Platelet DG rel	SENP8 confirm	SENP6 conf	SENP7 conf	Casp3 select	SENP luc ctr
CCOC(=O)C1Nc2ccc(C)cc2C2C=CCC12 (configuration not stated)	-9	-4	-22	-11	12	/	/	/	/	/
Cc1ccc(S(=O)(=O)N2[C@@H](Cc3ccccc3)CO[C@H]2CC(=O)c2cccs2)cc1	/	/	21	/	/	/	/	/	/	/
NS(=O)(=O)c1ccc(N/N=C/c2ccc(C(=O)O)cc2)c([N+](=O)[O-])c1	1	-5	29	-2	-1	/	/	/	/	/
C[C@H](CO)N1C[C@H](C)[C@@H](CN(C)S(=O)(=O)c2ccccc2F)Oc2ncc(Br)cc2C1=O	/	/	12	/	/	/	/	/	/	/
NC(=O)c1ccsc1NC(=O)c1ccc(N2CCCC2=O)cc1	87*	90*	-286	89*	24	92*	91*	100*	94*	12
C(=N\Nc1nc2ccccc2s1)/c1ccco1	83*	93*	-9	90*	13	82*	82*	97*	83*	72*
C/C(CCS(=O)(=O)c1ccccc1)=N/O	0	5	-2	7	-1	/	/	/	/	/
CCN(CC(=O)Nc1ccc2c(c1)OCCO2)C(=O)c1cc(=O)[nH]c2ccccc12	-4	-8	-94	1	11	/	/	/	/	/
O=C(CCCN1C(=O)/C(=C/c2ccccc2)SC1=S)Nc1ccc(C(=O)O)c(O)c1	73*	79*	18	20	4	73*	72*	84*	32	76*
N/C(=N\OC(=O)c1ccccc1F)c1cccc([N+](=O)[O-])c1	34	13	19	64*	-8	24	44	78*	51*	43
COc1ccc(/C=N/Nc2nc3ccccc3o2)cc1O	64*	45	-16	73*	22	84*	84*	97*	82*	82*
COC(=O)c1ccc(-c2nc3ccccc3[nH]2)cc1	85*	88*	-427	95*	19	93*	93*	100*	96*	91*
CCn1nccc1C(=O)Nc1cc(Cl)cc(Cl)c1	1	30	16	20	6	/	/	/	/	/
COCCNC(=O)CSc1n[nH]c(=O)n1CCc1ccccc1	-12	-21	8	-14	-3	/	/	/	/	/
O=C(c1cc2ccccc2[nH]1)N(Cc1cccnc1)CC1CCCN(C2CCCCC2)C1 (configuration not stated)	15	3	-21	-1	19	/	/	/	/	/
Oc1nc(Nc2ccccc2)sc1/C=C1\C=Nc2ccccc21	34	64*	-33	51*	-6	13	34	55*	15	5

Screening data deposited in PubChem BioAssay by several laboratories.
